From PubChem BioAssay (NCATS)
Activity calls are given as the source filed them. Calls come from the whole dose curve; as a rule, active = well fitted activation curve with a large enough effect; inconclusive = small, poorly fitted or top-dose-only effect; inactive = flat fitted curve, though single readings scatter.

assay: Cellular Toxicity (caspase-3) SHSY5Y (AID 657); conditions: SH-SY5Y caspase-3 activation, DMSO zero, 10 µM staurosporine = 100%; series mostly up to 91.7 µM
From the text: NIH Chemical Genomics Center [NCGC]
NIH Molecular Libraries Screening Centers Network [MLSCN]
National Institutes of Environmental Health Sciences [NIEHS]
National Toxicology Program [NTP]
We have developed a 1536-well cell-based assay for quantitative high throughput screening (qHTS) against a number of cell lines to determine in vitro caspase 3/7 activity of small molecules. This particular assay uses the SH-SY5Y cell line which is derived from human neuroblastoma.
NCGC Assay Protocol Summary:
The Caspase-Glo 3/7 assay (Promega) is a homogeneous method to measure caspase-3 and caspase-7 activities in cultured cells. The quantitation of caspase 3/7 activity is based on the cleavage of a peptide-aminoluciferin substrate. After caspase cleaves the substrate the free aminoluciferin is liberated and serves as the substrate of luciferase, which generates the light. The luminescent signal is proportional to the amount of caspase 3/7 activity present.
Using the Caspase-Glo 3/7 assay, the amount of caspase 3/7 activity was measured in the SH-SY5Y cell line with complete culture medium following compound treatment for 16 hours. The assay was performed in opaque white 1536-well plates. In the screen, staurosporine and doxorubicin were used as positive controls. Library compounds were measured for their ability to cause the activation of caspase 3/7 in the cell line, as reflected by an increase in luminescence signal, in a concentration-dependent manner. Data were normalized to the controls for basal activity (DMSO only) and 100% stimulation (10 uM staurosporine). AC50 values were determined from concentration-response data modeled with the standard Hill equation.
qHTS protocol for caspase 3/7 assay in SH-SY5Y cells
[Step] [Parameter] [Value] [Description]
1. Reagent; 5 uL; 1500 SH-SY5Y cells/well
2. Time; 5 hr; 37 °C incubation
4. Controls; 23 nL; doxorubicin 7 pM to 100 uM & staurosporine 1.4 pM to 20 uM
5. Time; 16 hr; 37 °C incubation
6. Reagent; 5 uL; Caspase-Glo 3/7 reagent
7. Time; 1 hr; Room Temperature
8. Detection; Luminescence; Viewlux plate reader
Keywords: caspase 3/7, apoptosis, SH-SY5Y cell line, luminescence, NTPHTS, NTPHTS_NCGC, NIEHS, EPA, DSSTox, MLSMR, MLSCN, NIH Roadmap, qHTS, NCGC

Structure (SMILES)	outcome
CCOC(C)=O	inactive
CCCCCCCC(=O)O	inactive
CC(O)CO (stereo not given)	inactive
Nc1ccn([C@H]2CS[C@@H](CO)O2)c(=O)n1	inactive
CCCCC/C=C\C/C=C\CCCCCCCC(=O)O	inactive
O=C(O)CCC(=O)C(=O)O	inactive
IC(I)I	inactive
O=CCCCC=O	inactive
CCOc1ccc2c(c1)C(C)=CC(C)(C)N2	inactive
O=S(=O)(O)O	inactive
CC1=C2[C@@H]([C@H](C)CC[C@H]2/C=C(\C)C(=O)O)[C@H](O)C1	inactive
CCCCCCCC/C=C\CCCCCCCC(=O)O	inactive
CC(C)=O	inactive
Cc1ccccc1	inactive
CC1=C(/C=C/C(C)=C/C=C/C(C)=C/CO)C(C)(C)CCC1	inactive
